Source: PubChem BioAssay (NCATS)
Inconclusive results are not listed. Entries that show only a call come without a potency. Values without a mark were called inactive. Active and inactive are the calls of the source. Calls follow the shape of the dose curve; as a rule, active = well fitted curve in the direction sought with a large enough effect; inconclusive = small, poorly fitted or top-dose-only effect, or another doubt; inactive = no such curve, though single readings can be large; an effect the other way counts as inactive or inconclusive.

Columns and labels:
[1] = qHTS for Inhibitors of the Aldehyde Dehydrogenase Family (ALDH1A2, ALDH1A3, ALDH2, ALDH3A1) (AID 2061307); also: nearly all actives have a fitted effect of over 50% in size; as to potency: test system not described further here; potency is read from the fitted curve at half-maximal effect
[2] = target: Aldehyde dehydrogenase, mitochondrial (Homo sapiens) (UniProt P05091); assay: qHTS for Inhibitors of the Aldehyde Dehydrogenase Family (ALDH2) Primary screen (AID 2061308); also: nearly all actives have a fitted effect of over 55% in size
[3] = target: Retinaldehyde dehydrogenase 3 (Homo sapiens) (UniProt P47895); assay: qHTS for Inhibitors of the Aldehyde Dehydrogenase Family (ALDH1A3) Primary screen (AID 2061315)
[4] = target: Aldehyde dehydrogenase 1A1 (Homo sapiens) (UniProt P00352); assay: qHTS for Inhibitors of the Aldehyde Dehydrogenase Family (ALDH1A1) Confirmatory screens (AID 2061316); also: nearly all actives have a fitted effect of over 65% in size; also: potency is read from the fitted curve at half-maximal effect
[5] = target: Retinaldehyde dehydrogenase 3 (Homo sapiens) (UniProt P47895); assay: qHTS for Inhibitors of the Aldehyde Dehydrogenase Family (ALDH1A3) Confirmatory screens (AID 2061311); also: potency is read from the fitted curve at half-maximal effect; nearly all actives have a fitted effect of over 60% in size
[6] = BET inhibitor-based combinations targeting novel dependencies in MECOM-rearranged (r) AML: MV-4-11 cell line (AID 2202233); also: nearly all actives have a fitted effect of over 45% in size; also: potency is read from the fitted curve at half-maximal effect
Procedure, shortened: (§1)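 Seeding density was 500 cells/well, and drug exposure lasted 48 hr under standard culture conditions. Read-out used CellTiter-Glo reagent with a 15 min room-temperature incubation before luminescence measurement; AUC and Z-AUC summarize the normalized responses.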

[7] = BET inhibitor-based combinations targeting novel dependencies in MECOM-rearranged (r) AML: UCSD-AML1 cell line (AID 2202235); also: series mostly up to about 46 µM; nearly all actives have a fitted effect of over 40% in size
Procedure, shortened: as §1

[8] = BET inhibitor-based combinations targeting novel dependencies in MECOM-rearranged (r) AML: AML-191 cell line (AID 2202236; also: nearly all actives have a fitted effect of over 35% in size)
Procedure, shortened: (§2)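 Readout: CellTiter-Glo luminescence. Exposure: 48 h, 11 concentrations, 500 cells/well. Metric: AUC and within-line Z-AUC after DMSO/empty-well normalization.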

[9] = BET inhibitor-based combinations targeting novel dependencies in MECOM-rearranged (r) AML: AML-194 cell line (AID 2202237; also: nearly all actives have a fitted effect of over 40% in size)
Procedure, shortened: as §2

[10] = BET inhibitor-based combinations targeting novel dependencies in MECOM-rearranged (r) AML: SET-2 cell line (AID 2202231); settings: SET-2 AML cells viability, CellTiter-Glo luminescence, 48 h; viability: active compounds read low, series mostly up to about 46 µM; also: nearly all actives have a fitted effect of over 35% in size
Procedure, shortened: as §2

[11] = BET inhibitor-based combinations targeting novel dependencies in MECOM-rearranged (r) AML: OCI-AML3 cell line (AID 2202232); settings: Potency: OCI-AML3 viability; also: series mostly up to about 46 µM; nearly all actives have a fitted effect of over 35% in size
Procedure, shortened: as §2

[12] = BET inhibitor-based combinations targeting novel dependencies in MECOM-rearranged (r) AML: HNT-34 cell line (AID 2202234); also: nearly all actives have a fitted effect of over 35% in size
Procedure, shortened: as §1

COc1cccc(CNc2ccc(S(=O)(=O)Nc3ccc(C)nc3)cc2)c1O
Potency [1]: inactive
Potency [2]: inactive
Potency [3]: inactive
Potency [4]: inactive

O=C([C@H](Cc1ccc(O[S+](=O)([O-])c2cccnc2)cc1)N[S+](=O)([O-])c1cccc2cnccc12)N1CCN(c2ccccc2)CC1
Potency [1]: inactive
Potency [2]: inactive
Potency [3]: inactive

CC(=O)c1ccc(N2CCN(C(=O)CCS(=O)(=O)c3ccc4c(c3)oc(=O)n4C)CC2)cc1
Potency [1]: inactive
Potency [5]: 16.2 µM (active)

COc1ccc(NC(=O)CN(C)C(=O)c2cc3c(s2)CCC3)cc1
Potency [1]: inactive
Potency [2]: inactive
Potency [3]: inactive

CSc1ccc(-c2cnc(N3CCC(C(N)=O)CC3)s2)cc1
Potency [1]: 3.18 µM (active)
Potency [2]: inactive
Potency [3]: inactive

COc1ccc(C2Nc3ccccc3C(=O)N2Cc2ccccc2OC)cc1COc1ccc(NC(C)=O)cc1 (centres undefined)
Potency [1]: 2.25 µM (active)
Potency [2]: inactive
Potency [3]: inactive
Potency [4]: 22.5 µM (active)

COc1ccc(C2Nc3ccccc3C(=O)N2C2CCCC2)cc1COc1ccc(NC(C)=O)cc1 (centres undefined)
Potency [1]: 1.59 µM (active)
Potency [2]: inactive
Potency [3]: inactive
Potency [4]: 20.1 µM (active)

NC(=O)C1CCN(c2nc(-c3ccccc3N)cs2)CC1
Potency [1]: 7.12 µM (active)
Potency [2]: inactive
Potency [3]: inactive
Potency [4]: 12.7 µM (active)

CC(C)(C)OC(=O)NCCOCCOCCOCCn1ncc2c1CCCC2NC(=O)c1ccccn1 (centres undefined)
Potency [1]: inactive
Potency [2]: inactive
Potency [3]: inactive

Cc1cnc(-c2ccccc2C2COC2)nc1NCc1ccc(-n2ccnn2)cc1
Potency [1]: inactive
Potency [2]: inactive
Potency [3]: inactive

COc1cccc(CN2C(=O)c3ccccc3NC2c2ccc(OC)c(COc3ccc(NC(C)=O)cc3)c2)c1 (centres undefined)
Potency [1]: 3.55 µM (active)
Potency [2]: inactive
Potency [3]: inactive

CNc1sc(-c2cccc3ccccc23)nc1C(=O)OC
Potency [1]: 15.9 µM (active)
Potency [2]: inactive
Potency [3]: inactive
Potency [4]: 14.2 µM (active)

CC(=O)N1CCc2cc(-c3nc(NC(=O)Cc4ccc5c(c4)OCO5)sc3C)ccc21
Potency [1]: 2.01 µM (active)
Potency [2]: inactive
Potency [3]: inactive
Potency [4]: 10.1 µM (active)

CCOC(=O)c1ccc(-n2cccc2/C=C2\NC(=O)NC2=O)cc1
Potency [1]: inactive
Potency [2]: inactive
Potency [3]: inactive

CC(C)Oc1cccc(-c2cnc(N3CCC(C(N)=O)CC3)s2)c1
Potency [1]: inactive
Potency [2]: inactive
Potency [3]: inactive

Cc1nc(-c2ccccc2)oc1-c1ccc2ncnc(NCc3ncc[nH]3)c2c1
Potency [1]: inactive
Potency [2]: inactive
Potency [3]: inactive

Cc1ccc2nc3sc(C(=O)Nc4ccncc4)cc3cc2c1
Potency [1]: 11.3 µM (active)
Potency [2]: inactive
Potency [3]: inactive
Potency [4]: 14.2 µM (active)

N#Cc1ccc(CNc2nc(-c3ccccc3C(F)(F)F)nc3ccccc23)cc1
Potency [1]: 17.9 µM (active)
Potency [2]: inactive
Potency [3]: inactive
Potency [4]: 14.2 µM (active)

COc1ccc(C2Nc3ccccc3C(=O)N2Cc2ccccc2Cl)cc1COc1ccc(NC(C)=O)cc1 (centres undefined)
Potency [1]: 8.96 µM (active)
Potency [2]: inactive
Potency [3]: inactive

O=C(O)c1ccc(S(=O)(=O)N[C@H](Cc2ccc(O)cc2)C(=O)O)cc1
Potency [1]: inactive
Potency [2]: inactive
Potency [3]: inactive
Potency [4]: 10.1 µM (active)

N[C@@H](Cc1ccc(OS(=O)(=O)c2cccnc2)cc1)C(=O)N1CCN(c2ccccc2)CC1
Potency [1]: 5.65 µM (active)
Potency [2]: inactive
Potency [3]: inactive
Potency [4]: 10.1 µM (active)

Cc1ccc(-n2c(C)cc(-c3nnc4n3CCCCC4)c2C)cc1
Potency [1]: inactive
Potency [2]: inactive
Potency [3]: inactive
Potency [4]: 20.1 µM (active)
Potency [6]: 23.5 µM (active)
Potency [7]: inactive
Potency [8]: inactive
Potency [9]: inactive

COc1ccc(C2c3c(ncn(CCN4CCOCC4)c3=N)Oc3ccc4ccccc4c32)cc1OC (centres undefined)
Potency [1]: inactive
Potency [2]: inactive
Potency [3]: inactive

C/C=C/C=C/C(O)=C1/C(=O)[C@]2(C)C3/C(=C(O)/C=C/C=C/C)C(=O)C4(C)C1[C@]1(C)O[C@@]4(O)[C@@]3(C)O[C@@]12O
Potency [1]: inactive
Potency [2]: inactive
Potency [3]: inactive
Potency [4]: 12.3 µM (active)

N#Cc1nc(Nc2cccc(Cl)c2)nc(NC2CCCC2)n1
Potency [1]: 0.708 µM (active)
Potency [2]: inactive
Potency [3]: inactive

COc1cc(/C=C2\C(=O)Nc3ccccc32)ccc1O
Potency [1]: inactive
Potency [2]: inactive
Potency [3]: inactive

CN(Cc1ccco1)c1ncnc2ccc(-c3ccoc3)cc12
Potency [1]: inactive
Potency [2]: inactive
Potency [3]: inactive
Potency [4]: 12.7 µM (active)

Cc1cc(NC(=O)c2ccc(NC(=O)Cc3ccc(Cl)c(Cl)c3)cc2)no1
Potency [1]: inactive
Potency [2]: inactive
Potency [3]: inactive

Fc1cnc(-c2ccccc2C(F)F)nc1NCC1CCN(c2cnccn2)CC1
Potency [1]: inactive
Potency [2]: inactive
Potency [3]: inactive

COC(=O)c1ccc(O)c2ncc(-c3ccc(C(=O)N4CCNCC4)cc3)cc12
Potency [1]: inactive
Potency [2]: inactive
Potency [3]: inactive
Potency [4]: inactive

CC(=O)c1cccc(-c2csc(N3CCC(C(N)=O)CC3)n2)c1
Potency [1]: 11.3 µM (active)
Potency [2]: inactive
Potency [4]: 5.65 µM (active)

O=C(O)c1ccc(O)c2ncc(-c3ccc(C(=O)N4CCNCC4)cc3)cc12
Potency [1]: inactive
Potency [2]: inactive
Potency [3]: inactive
Potency [4]: inactive

NCC(=O)Nc1cncc(-c2nn3c(=O)cc(N4CCNCC4)nc3s2)c1
Potency [1]: inactive
Potency [2]: inactive
Potency [3]: inactive
viability [10]: 111%
Potency [11]: inactive
Potency [6]: inactive
Potency [12]: inactive
Potency [7]: inactive
Potency [8]: inactive
Potency [9]: inactive
